From PubChem BioAssay
Unmarked numbers belong to inactive results. Records with an inconclusive call do not appear. Active and inactive are the calls of the source.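 How the source made its calls, unless noted: active means inhibition over a set limit, the all-compound mean plus 3 SD, in both replicate runs; inconclusive means over that limit in just one replicate run; inactive means at or under that limit in both runs.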

Experiments:
[1] = S. cerevisiae growth inhibition in permissive medium (OD615), pilot counter-assay for S. cerevisiae lifespan shortening project, permissive growth control (AID 705;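 active means growth inhibition above 25% in both replicates, a cutoff set 3 SD above the mean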); conditions: OD615, 24 h, at 10 µM, active compounds read high
[2] = doxorubicin toxicity protection in MRP-1 cells – H69AR cells, CellTiter-Glo, duplicate, MRP-1 activator project, pilot screen (AID 807;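 active means viability increase at or above a cutoff of the median across tested compounds plus 3 SD, cut at about 8.5% in these data, passing the limit was not always enough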;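 further: compound pretreatment 18-22 h then 72 h combined with doxorubicin; 0% = doxorubicin alone and 100% = vehicle without doxorubicin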); conditions: H69AR viability with doxorubicin, CellTiter-Glo luminescence; at 10 µM; active compounds read high
[3] = viability of HCT116 without oncogenic beta-catenin – human colon tumor cells, pilot screen (AID 823;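 active means cell viability at or below a set limit in both duplicate runs, the limit being the all-compound median minus 4 SD, cut at about 23% in these data, passing the limit was not always enough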;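 further: 0% = wells killed by 20 µM Hyamine and 100% = untreated DMSO cell wells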); conditions: HCT116 beta-catenin knockout viability, CellTiter-Glo, 60 h; at 10 µM; active compounds read low
[4] = viability of PTEN-null HCT116 cells – cell-based, HCT116 clonal line, CellTiter-Glo, pilot screen (AID 824;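 active means viability at or below 27.92% in each of two runs, the all-compound median minus 4 SD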;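 further: 0% = 20 µM Hyamine control and 100% = vehicle cell control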); conditions: HCT116 PTEN-deleted viability, 60 h, at 10 µM, active compounds read low
[5] = RAM pathway blockade in budding yeast – dse1pr::URA3 reporter, 5-FOA selection, pilot screen (AID 869);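 further: 0% = DMSO wells with no growth and 100% = 10 µM 1-NA-PP1 with full growth; RAM network block rescues cells from 5-FOA so hits raise OD615 growth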; conditions: S. cerevisiae dse1pr::URA3 5-FOA growth, OD615, 2 d; at 10 µM; active compounds read high; strain carries analog-sensitive mutant Cbk1 kinase
[6] = RAM signaling pathway blockade in yeast – S. cerevisiae, Pdr1DBD-CYC8 efflux-inhibited sensitized strain, primary screen (AID 1298;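 active means RAM network inhibition above 8.4% in each of two replicates, 3 SD over the compound average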;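 further: 0% = DMSO untreated cells without growth and 100% = 10 µM 1-NA-PP1 full growth; higher means more yeast growth rescued from 5-FOA killing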); conditions: S. cerevisiae cbk1-as DSE1-URA3 strain, 5-FOA growth OD615, 2 d; at 50 µM; active compounds read high
[7] = S. cerevisiae growth inhibition in restrictive medium, OD615, pilot screen, restrictive growth control, yeast lifespan reduction project (AID 706;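 active means growth inhibition above a set limit, 3 SD over mean compound inhibition, in both replicates, cut at about 43% in these data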;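 further: modified DeaD lifespan yeast strain shifted to restrictive glucose medium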); conditions: OD615, 48 h, at 10 µM, active compounds read high

SMILES | growth inhibition [1] [%] | viability increase [2] [%] | viability [3] | viability [4] | inhibition [5] [%] | RAM network inhibition [6] [%] | growth inhibition [7] [%]
COc1ccc(OC)c(C2CC(=O)N3CN(c4cccc(Cl)c4)CSC3=C2C#N)c1 (centres undefined) | 1.31 | -2.23 | 100% | 95.4% | 2.46 | 8.89 | 
Cc1cc(/C=N/n2cnnc2)c(C)n1-c1ccc(OCc2ccccc2F)cc1 | -0.03 | -6.9 | 8.8% (active) | 13.7% (active) | 1.2 | 11.1 | 
CC(=O)C1=C(C)Nc2cc(C(F)(F)F)ccc2S1 |  | -1.14 | 93.6% | 85.7% | 1.77 | 4.09 | 27.2
COc1ccc(OCC(=O)Nc2cc(OC)cc(OC)c2)cc1 |  | -3.71 | 88.7% | 93.9% | -0.89 | -2.47 | 7.43
CCC(C)N1CC23C=CC(O2)C(C(=O)OC)C3C1=O (centres undefined) | 0.035 | 1.12 | 109% | 106% | 0.115 | 1.34 | 
O=c1c2ccccc2[nH]c(=S)n1Cc1cccnc1 | 6.04 | -0.83 | 103% | 92.5% | -0.605 | 1.73 | 
CCN1CCN(C(=O)CS(=O)Cc2nc(-c3ccc(OC)cc3)oc2C)CC1 (centres undefined) |  | -0.78 | 104% | 100% | 0.945 | 1.04 | -7.22
CCCc1nc2sc3c(SCC(=O)NCc4ccco4)ncnc3c2c2c1CCC2 | -1.16 | -6.5 | 47.4% |  | 2.37 | 4.21 | 
CSc1nc(-c2ccccc2)nc2[nH]ccc(=O)c12 |  | -3.93 | 76% | 80.6% | 0.065 | 1.4 | -18.3
CCOC(=O)CNC(=O)CSc1nnc(-c2ccco2)n1Cc1ccco1 | 6.66 | -2.83 | 97.2% | 98.2% | 0.765 | 3.76 | 
CC(=O)C(Sc1ccc2nnc(-c3ccc(C)cc3)n2n1)C(C)=O | 1.31 | -4.69 | 101% | 95.3% | 2.04 | 6.06 | 
CCOc1ccc2nc(N3CCC(C(=O)N4CCN(c5ncccn5)CC4)CC3)sc2c1 |  | -3.04 | 82.1% | 90.9% | 1.76 | -1.59 | 25.2
Cc1ccc(/C=c2/sc3nnc(-c4ccccc4Cl)n3c2=O)o1 | -7.07 | -5 | 90.9% | 93% | 0.785 | 3.46 | 
O=C(CSc1ccc2nnc(-c3ccc(Cl)cc3)n2n1)N1CCCC1 | -1.01 | -3.12 | 86.3% | 93.1% | 1.32 | 4.24 | 
CC(=O)NC(=S)c1c(N)n(Cc2ccccc2)c(=O)n(C)c1=O | 19.2 | -3.97 | 84.6% | 80% | 0.92 | 4.62 | 
O=C(O)C1CC=CCC1C(=O)NCc1cn2ccccc2n1 (centres undefined) |  | -2.16 | 103% | 96.1% | 2.84 | 4.32 | -15.1
CCOc1cccc(C(=O)Nc2cc(-c3nn4c(C)nnc4s3)ccc2C)c1 | 9.19 | -4.79 | 100% | 93.6% | 0.07 | 2.22 | 
CCOC(=O)c1c(N)sc2c(OC)c(Br)ccc12 | 21.3 | 0.76 | 99.8% | 102% | -2.46 | 5.62 | 
O=C(CSc1nnc(-c2ccccn2)n1Cc1ccco1)c1ccccc1 | 0.135 | -3.34 | 98.1% | 95.2% | 0.485 | 7.41 | 
COC(=O)Cn1c(=NC(=O)CSC(C)=O)sc2ccccc21 | 4.79 | -1.9 | 98.5% | 101% | 2.89 | 5.91 | 
